Results filed as inconclusive are left out. A number with no mark means an inactive call. Active and inactive are the calls of the source. The call rests on the fitted dose curve; in most records, active means well fitted cell-killing curve with a large enough effect in the repeat runs; inconclusive means weak or mixed curves; inactive means flat fitted curve, though single readings scatter.
Assay: qHTS RealTime-Glo MT Cell Viability Assay in HepG2 cells - 32 hour (AID 1224877); further: nearly all actives have a fitted effect of over 55% in size
Settings: RealTime-Glo luminescence; series mostly up to 76.8 µM; activity change, negative = cytotoxic: at the top concentration
From the text: U.S. Tox21 Program National Center for Advancing Translational Sciences [NCATS] NIH Chemical Genomics Center [NCGC] U.S. Environmental Protection Agency [EPA] National Institutes of Environmental Health Sciences [NIEHS] National Toxicology Program [NTP] U.S. Food and Drug Administration [FDA] Tox21 Assay Overview: Measure of cell viability is critical in the cell-base assay. Analysis of cell viability is necessary for the characterization of cell responses to cytotoxic drugs and environmental stress. A RealTime-Glo MT Cell Viability Assay to monitor cell viability in real time of continues cell culture during 40 hours of compound treatment was used to screen Tox21 10K library compounds in HepG2 cells. The RealTime-Glo MT Cell Viability Assay is a nonlytic, homogeneous, bioluminescent method to measure cell viability in real time using a simple, plate-based method. The assay involves adding NanoLuc luciferase and a cell-permeant prosubstrate to cells in culture. Viable cells reduce the proprietary prosubstrate to generate a substrate for NanoLuc luciferase. This substrate diffuses from cells into the surrounding culture medium, where it is rapidly used by the NanoLuc Enzyme to produce a luminescent signal. The signal correlates with the number of viable cells, making the assay well suited for cytotoxicity studies.
Tox21 Assay Protocol Summary: The mixture of HepG2 cell suspension and reagents were dispensed at 600cells/6 ul/well in 1536-well tissue culture treated black solid bottom plates using a Multidrop dispenser. After the assay plates were incubated at a 37 C/5% CO2 incubator for 5 hours, 23 nL of compounds dissolved in DMSO, positive and negative controls was transferred to the assay plate by a pintool work station. The plates were incubated at 37 C for 40 hours. The luminescence intensity were measured at 0h, 8h, 16h, 24h, 32h and 40h time points using ViewLux plate reader during compound treatment.
On the % scale 0 is the no-effect control and ±100 the full control effect; potency means the concentration at half of the fitted maximal effect.

| Compound | activity change, negative = cytotoxic | Potency |
| --- | --- | --- |
| O=C(O)c1ccc(CO)o1 | -5.57% |  |
| Cc1cnc(C)c(C)n1 | 0.727% |  |
| Cc1cc(O)c2c(O)c3c(O)cccc3cc2c1 | -3.19% [at 35.3 µM] |  |
| CC(C)(CCl)c1ccccc1 | -0.744% |  |
| [O]=[Bi] | 5.58% [at 6.97 µM] |  |
| N#C[C@@H]1C[C@@H]2C[C@@H]2N1C(=O)[C@@H](N)C12CC3CC(CC(O)(C3)C1)C2 | 4.04% [at 35.3 µM] |  |
| CCCCC/C(=C\c1ccccc1)CO | 0.388% |  |
| CCCCCCCCSCCO | 2.03% |  |
| Oc1ccc(Nc2ccccc2)cc1 | -15.5% |  |
| CCCc1c(OCCCOc2ccc(OCC(=O)O)cc2)ccc(C(C)=O)c1O | -6.3% |  |
| Cc1ccccc1N1C(=O)c2cc(S(N)(=O)=O)c(Cl)cc2NC1C (stereo not given) | 0.722% [at 35.3 µM] |  |
| c1cc[c]([Bi]([c]2ccccc2)[c]2ccccc2)cc1 | -14.6% |  |
| CCCOCCOCCO | 0.479% |  |
| CC1=C(C=O)C(C)(C)CCC1 | 1.9% |  |
| O=C(O)c1cccnc1C(=O)O | 2.83% |  |
| O=C(CCCN1CCN(c2ccc(F)cc2)CC1)NC1c2ccccc2CSc2ccccc21 (stereo not given) |  | 23.9 µM (active) |
| CCC(C(=O)OCCOCCN(CC)CC)c1ccccc1 (stereo not given) | 1.96% [at 35.3 µM] |  |
| O=C(NCCCN1CCOCC1)c1ccc(Cl)cc1 | 2.01% [at 35.3 µM] |  |
| Cc1cc(C(=C2C=CC(=Nc3ccc(S(=O)(=O)O)cc3S(=O)(=O)O)C=C2)c2ccc(Nc3ccc(S(=O)(=O)O)cc3)cc2)ccc1N | -0.388% [at 35.3 µM] |  |
| C1COCO1 | 4.6% |  |

| Compound | activity change, negative = cytotoxic | Potency |
| --- | --- | --- |
| Nc1nccs1 | 0.0215% |  |
| COc1ccccc1N=Nc1c(S(=O)(=O)O)cc2cc(S(=O)(=O)O)cc(NC(C)=O)c2c1O | -10.4% |  |
| CCCCC1C(=O)N(c2ccccc2)N(c2ccc(O)cc2)C1=O (stereo not given) |  | 16.9 µM (active) |
| CCCCCC=CCC=CCCCCCCCC(=O)OCC | -2.7% [at 35.3 µM] |  |
| C=CC(C)=CCC=C(C)C | 1.08% |  |
| CC(C)c1nnc2ccc(-c3ocnc3-c3cc(F)ccc3F)cn12 | 1.61% |  |
| CCOc1cc(N)c(Cl)cc1C(=O)NCC1CN(Cc2ccc(F)cc2)CCO1 (stereo not given) | -20.5% [at 35.3 µM] |  |
| CC(=O)Nc1ccc(N)cc1 | 1.75% |  |
| O=C1OCCN1/N=C/c1ccc([N+](=O)[O-])o1 | -8.32% [at 35.3 µM] |  |
| O=C(O)c1c(O)c(-c2ccccc2)nc2ccccc12 | 1.87% [at 35.3 µM] |  |
| CC(=O)[C@H]1CC[C@H]2[C@@H]3C[C@H](C)C4=CC(=O)CC[C@]4(C)[C@H]3[C@@H](O)C[C@]12C | -3.03% [at 35.3 µM] |  |
| CCN(Cc1cccc(S(=O)(=O)O)c1)c1ccc(C(=C2C=CC(=[N+](CC)Cc3cccc(S(=O)(=O)[O-])c3)C=C2)c2ccccc2)cc1 | -0.438% [at 35.3 µM] |  |
| OCC1CC=CCC1 (stereo not given) | 1.66% |  |
| C=CC(=O)NCOCC(C)C | -3.5% |  |
| CC(C)C(=O)O | -0.639% |  |
| CN1CCN(c2c(F)cc3c(=O)c(C(=O)O)cn4c3c2OCN4C)CC1 | -0.186% [at 15.8 µM] |  |
| CCCCN(CCCC)C(=S)SSC(=S)N(CCCC)CCCC | -0.398% |  |
| N#C/C(=C1\SCC(c2ccccc2Cl)S1)n1ccnc1 (stereo not given) | -8.54% [at 35.3 µM] |  |
| NC(=O)N(O)[C@@H]1COc2cc(OCc3ccccc3)ccc21 | -14.2% |  |
| O=C(O)C(Cc1cc(I)c(O)c(I)c1)c1ccccc1 (stereo not given) | -0.397% [at 35.3 µM] |  |

From PubChem BioAssay (Tox21)
